Consider 31 molecules from PubChem BioAssay (NCATS).

Records with an inconclusive call do not appear. The source made the active and inactive calls. Calls follow the shape of the dose curve; as a rule, active = well fitted cell-killing curve with a large enough effect; inconclusive = small, poorly fitted or top-dose-only effect, or effect the other way; inactive = no such curve, though single readings can be large or run the other way.
Also: nearly all actives have a fitted effect of over 35% in size.
Potency is read from the fitted curve at half-maximal effect.

One experiment is described as follows: Quantitative High-Throughput drug screen in 47 multiple myeloma cell lines against the NCATS MIPE library collection: SKMM1_PLB cell viability assay (AID 1919863). The note with it: SKMM1 myeloma viability, CellTiter-Glo ATP, 48 h; viability: hits give low values. The gist of the method:
(§1)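 Viability after 48 h drug exposure was measured as ATP-dependent luminescence. Cells, 500 per well, sat at 37 °C under 5% CO2; DMSO wells set 100%, media-only wells 0%.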
For orientation: Cellular ATP, detected with luciferase, serves as a proxy for viable cell number.
In general, viability refers to a read-out of living cells in per cent, often relative to untreated cells. In the case of `O=C(NCCS(=O)(=O)c1ccc(C(F)(F)F)cn1)c1ccc(Cl)cc1`, the viability is 128% (inactive).
Still for that read-out and setting: then `Cn1c(CNc2ccc(C(=N)N)cc2)nc2cc(C(=O)N(CCC(=O)O)c3ccccn3)ccc21`, with 127% (inactive).
Regarding `CC[C@@H]1C(=O)N(C)c2cnc(Nc3ccc(C(=O)NC4CCC(N5CCN(CC6CC6)CC5)CC4)cc3OC)nc2N1C(C)C` (stereo not given in full), the Potency was 2.35 µM (active).
The same measure, in the same setting: then `CN(C)CC=CC(=O)Nc1cc2c(Nc3ccc(F)c(Cl)c3)ncnc2cc1O[C@H]1CCOC1`, with 6.62 µM (active).
In the case of `Cc1[nH]c2ccccc2c1CCNCc1ccc(C=CC(=O)NO)cc1`, the Potency was 0.105 µM (active).
The same measure, in the same setting: next, `NC(=O)c1c(OCc2c(F)cc(Br)cc2F)nsc1NC(=O)NCCCCN1CCCC1`: 29.6 µM (active); `Nc1ccn([C@@H]2O[C@H](CO)[C@H](O)C2(F)F)c(=O)n1`: 0.0264 µM (active).
With `Clc1cccc(-n2nnnc2NCc2ccccc2Oc2ccccn2)c1Cl`, the viability is 120% (inactive).
As to `Cc1nc2cnc3ccc(C#Cc4cccnc4)cc3c2n1-c1ccc(C(C)(C)C#N)cc1`, the Potency is 3.72 µM (active).
The same measure, in the same setting: next, `O=c1[nH]nc(Sc2ncc([N+](=O)[O-])s2)n1-c1ccc2c(c1)OCCO2`: 4.18 µM (active); `COc1ccc(F)c(F)c1C(=O)c1cnc(NC2CCN(S(C)(=O)=O)CC2)nc1N`: 2.96 µM (active).
Same read-out and setting: next, `CC(C)(C)NC(=O)[C@H]1CN(Cc2cccnc2)CCN1C[C@@H](O)C[C@@H](Cc1ccccc1)C(=O)N[C@H]1c2ccccc2C[C@H]1O`: 18.7 µM (active); `O=C(Cc1ccc(-c2ccc(OCCN3CCOCC3)cc2)cn1)NCc1ccccc1`: 0.0166 µM (active); `Cc1cn2c(-c3cn[nH]c3)cnc2c(Nc2ccc(C(=O)N3CCNCC3)cc2F)n1`: 18.7 µM (active).
Same read-out and setting: then `Cc1cc(Nc2cc(CN3CCOCC3)c3nc(C)c(Cc4ccc(Cl)cc4F)n3n2)n[nH]1`, with 16.6 µM (active).
Regarding `Cc1coc2c1C(=O)C(=O)c1c-2ccc2c1CCCC2(C)C`, the Potency was 18.7 µM (active).
On the same count and under the same terms, then `CC(C)=CCCC(C)=CCCC(C)=CCSc1ccccc1C(=O)O`, with 2.64 µM (active); and `COC(=O)Nc1ccc(-c2nc(N3CCOCC3)c3cnn(C4CCN(Cc5cccnc5)CC4)c3n2)cc1`, with 2.09 µM (active); and `COc1cc2c(NC3CCN(C(C)C)CC3)nc(C3CCCCC3)nc2cc1OCCCN1CCCC1`, with 11.8 µM (active).
The same measure, in the same setting: next, `COCCOc1ccc2c(c1)ncn2-c1ccc2cccc(N3CCC(N)CC3)c2n1`: 23.5 µM (active).
Still for that read-out and setting: then `Cn1cncc1[C@@](N)(c1ccc(Cl)cc1)c1ccc2c(c1)c(-c1cccc(Cl)c1)cc(=O)n2C`, with 13.2 µM (active); and `CCc1c2c(nc3ccc(O)cc13)-c1cc3c(c(=O)n1C2)COC(=O)[C@]3(O)CC`, with 0.469 µM (active); and `O=C(Nc1ncc(-c2cc(C(F)F)nn2-c2c(Cl)cccc2Cl)s1)C1CC1`, with 0.332 µM (active).
In the case of `CN1CCN(Cc2ccc(NC(=O)Nc3ccc(Oc4cc(NC(=O)C5CC5)ncn4)cc3)cc2C(F)(F)F)CC1`, the Potency is 0.332 µM (active).
Regarding `COc1cccc(-c2ccc(NC(=O)C3=C(C(=O)O)CCC3)c(F)c2)c1`, the Potency was 5.9 µM (active).
In the case of `c1ccc2c(CCNc3ccc(Nc4ccncc4)cc3)c[nH]c2c1`, the Potency is 29.6 µM (active).

Another experiment can be described thus: Quantitative High-Throughput drug screen in 47 multiple myeloma cell lines against the NCATS MIPE library collection: U266_ATCC cell viability assay (AID 1919864). The following applies: U266 myeloma viability, CellTiter-Glo ATP luminescence, 48 h; series mostly up to 45.8 µM; viability (% of DMSO control): at the top concentration. The gist of the method:
as §1
`O=C(NCCS(=O)(=O)c1ccc(C(F)(F)F)cn1)c1ccc(Cl)cc1`: the “viability (% of DMSO control)” value is 114% (inactive).
The same measure, in the same setting: next, `Cn1c(CNc2ccc(C(=N)N)cc2)nc2cc(C(=O)N(CCC(=O)O)c3ccccn3)ccc21`: 113% [at 23.2 µM] (inactive).
Same read-out and setting: next, `O=C(c1cncc(Br)c1)N1CCC(N2CCCC2)CC1`: 122% (inactive).
On to `CN(C)CC=CC(=O)Nc1cc2c(Nc3ccc(F)c(Cl)c3)ncnc2cc1O[C@H]1CCOC1`, for which the Potency is 20.9 µM (active).
On the same count and under the same terms, then `Nc1ccn([C@@H]2O[C@H](CO)[C@H](O)C2(F)F)c(=O)n1`, with 14.8 µM (active).
Take `C[C@]1(CO)CN(c2cc(C(=O)Nc3ccc4c(c3)-c3c(c(C(N)=O)nn3-c3ccc(F)cc3)CC4)c(Cl)cn2)C[C@@]1(C)CO`: the Potency is 18.7 µM (active).
On the same count and under the same terms, then `Cn1cc(-c2ccncc2)c(-c2ccc(OCc3ccc4ccccc4n3)cc2)n1`, with 18.7 µM (active).
Consider `COc1cc(OC2CCN(C)CC2)ccc1Nc1ncc2c(n1)n(C1CCCC1)c(=O)n2C`, for which the Potency is 14.8 µM (active).
Regarding `O=c1[nH]nc(Sc2ncc([N+](=O)[O-])s2)n1-c1ccc2c(c1)OCCO2`, the Potency was 2.64 µM (active).
Take `COc1ccc(F)c(F)c1C(=O)c1cnc(NC2CCN(S(C)(=O)=O)CC2)nc1N`: the Potency is 2.64 µM (active).
Take `O=C(Cc1ccc(-c2ccc(OCCN3CCOCC3)cc2)cn1)NCc1ccccc1`: the Potency was 0.0935 µM (active).
Still for that read-out and setting: then `Cc1cn2c(-c3cn[nH]c3)cnc2c(Nc2ccc(C(=O)N3CCNCC3)cc2F)n1`, with 13.2 µM (active); and `Cc1cc(Nc2cc(CN3CCOCC3)c3nc(C)c(Cc4ccc(Cl)cc4F)n3n2)n[nH]1`, with 20.9 µM (active).
Take `Cc1coc2c1C(=O)C(=O)c1c-2ccc2c1CCCC2(C)C`: the “viability (% of DMSO control)” value was 112% (inactive).
For `C[C@@H](Oc1cc(-n2cnc3ccc(CN4CCN(C)CC4)cc32)sc1C(N)=O)c1ccccc1C(F)(F)F`, the Potency is 16.6 µM (active).
With `CC(C)=CCCC(C)=CCCC(C)=CCSc1ccccc1C(=O)O`, the Potency was 0.372 µM (active).
Turning to `COC(=O)Nc1ccc(-c2nc(N3CCOCC3)c3cnn(C4CCN(Cc5cccnc5)CC4)c3n2)cc1`, the Potency was 18.7 µM (active).
On to `COc1cc2c(NC3CCN(C(C)C)CC3)nc(C3CCCCC3)nc2cc1OCCCN1CCCC1`, for which the Potency is 2.96 µM (active).
The same measure, in the same setting: next, `COCCOc1ccc2c(c1)ncn2-c1ccc2cccc(N3CCC(N)CC3)c2n1`: 8.33 µM (active); `Cn1cncc1[C@@](N)(c1ccc(Cl)cc1)c1ccc2c(c1)c(-c1cccc(Cl)c1)cc(=O)n2C`: 23.5 µM (active); `O=C(Nc1ncc(-c2cc(C(F)F)nn2-c2c(Cl)cccc2Cl)s1)C1CC1`: 2.96 µM (active).
In the case of `CN1CCN(Cc2ccc(NC(=O)Nc3ccc(Oc4cc(NC(=O)C5CC5)ncn4)cc3)cc2C(F)(F)F)CC1`, the Potency is 0.418 µM (active).
On the same count and under the same terms, then `COc1cccc(-c2ccc(NC(=O)C3=C(C(=O)O)CCC3)c(F)c2)c1`, with 13.2 µM (active).
The same measure, in the same setting: then `c1ccc2c(CCNc3ccc(Nc4ccncc4)cc3)c[nH]c2c1`, with 20.9 µM (active).
